# Test results published in PubChem BioAssay AID588579 (National Center for Advancing Translational Sciences (NCATS), 2011).
# The campaign covered roughly 400,000 compounds. About 2,200 (0.55%) were called active. About 1% were inconclusive and are not listed. Shown is part of a subset that was picked to be rich in actives. Values without a mark were called inactive. Calls come from the whole dose curve; as a rule, active = well fitted inhibition curve with a large enough effect; inconclusive = small, poorly fitted or top-dose-only effect, or another doubt; inactive = no such curve, though single readings can be large or run the other way.
# Target: DNA polymerase kappa (Homo sapiens) (UniProt Q9UBT6)
# Experiment: qHTS for Inhibitors of Polymerase Kappa
# Conditions: purified Pol kappa, fluorescent DNA synthesis assay, 10 min; series mostly up to 107 µM; activity, negative = inhibition: at the top concentration
# Description: The processing and repair of DNA interstrand crosslinks (ICL) in eukaryotic cells are extremely complex, potentially involving multiple DNA repair and damage tolerance pathways, including homologous recombination, nucleotide excision repair, translesion synthesis (TLS), and cell cycle checkpoints.
# To that end, in a collaboration between the Oregon Health & Science University and the NIH Chemical Genomics Center a 1536-well high-throughput screen was developed. This fluorescent screen was assayed against the NIH Molecular Libraries Small Molecule Repository (MLSMR) to discover inhibitors of Pol Kappa.
# NIH Chemical Genomics Center [NCGC]
# NIH Molecular Libraries Probe Centers Network [MLPCN]
# Assay Submitter (PI): Stephen Lloyd, Oregon Health & Science University
# Three microliters of reagents (buffer in column 3 and 4 as negative control and 10 nM Pol kappa in columns 1, 2, and 5-48) were dispensed into a 1536-well black solid-bottom plate. Compounds (23 nL) were transferred via Kalypsys pin tool equipped with 1536-pin array. The plates were then incubated for 15 min at room temperature, and 1 uL substrate (50 nM final concentration) were then added to start the reaction and kinetically read twice at 0 min and 10 min on the Viewlux reader
# % is set by controls: 0 for no effect and ±100 for the full control effect; potency is the fitted concentration of half-maximal effect.
# DNA polymerase kappa (Homo sapiens), sequence (Q9UBT6 whole entry, looked up): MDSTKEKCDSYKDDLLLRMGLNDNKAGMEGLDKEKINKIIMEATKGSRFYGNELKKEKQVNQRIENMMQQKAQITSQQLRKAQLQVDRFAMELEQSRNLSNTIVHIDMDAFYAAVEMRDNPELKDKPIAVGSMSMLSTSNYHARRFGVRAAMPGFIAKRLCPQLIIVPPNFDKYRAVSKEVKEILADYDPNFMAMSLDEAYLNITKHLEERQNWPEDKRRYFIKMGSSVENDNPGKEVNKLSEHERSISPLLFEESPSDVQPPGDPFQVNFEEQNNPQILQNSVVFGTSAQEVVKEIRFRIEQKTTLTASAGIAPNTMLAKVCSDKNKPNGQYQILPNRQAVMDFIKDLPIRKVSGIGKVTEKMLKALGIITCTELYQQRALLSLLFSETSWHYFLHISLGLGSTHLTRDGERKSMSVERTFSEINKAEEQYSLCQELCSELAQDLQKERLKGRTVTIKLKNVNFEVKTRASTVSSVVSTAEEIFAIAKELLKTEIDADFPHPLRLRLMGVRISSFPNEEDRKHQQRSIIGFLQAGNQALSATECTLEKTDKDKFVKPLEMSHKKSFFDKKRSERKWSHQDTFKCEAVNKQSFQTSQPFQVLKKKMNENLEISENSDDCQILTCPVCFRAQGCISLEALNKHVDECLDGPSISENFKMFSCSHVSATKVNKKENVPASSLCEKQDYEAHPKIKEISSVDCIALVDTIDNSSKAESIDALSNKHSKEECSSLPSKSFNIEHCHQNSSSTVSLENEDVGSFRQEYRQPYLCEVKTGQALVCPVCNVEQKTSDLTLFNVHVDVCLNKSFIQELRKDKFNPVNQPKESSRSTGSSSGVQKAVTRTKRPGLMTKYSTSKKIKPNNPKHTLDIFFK
Compound,Potency,"activity, negative = inhibition"
COc1ccccc1CNc1nc(-c2c(C)noc2C)nc2ccccc12,–,-6.77% [at 60.1 µM]
COc1ccc(OC)c2sc(N3CCN(C(=O)C4COc5ccccc5O4)CC3)nc12 (stereo unspecified),–,0.367% [at 60.1 µM]
CCOC(OCC)OCC,–,11.2% [at 60.1 µM]
COc1ccc(C[C@H](N)C(=O)N[C@@H]2[C@H](O)[C@H](n3cnc4c(N(C)C)ncnc43)O[C@@H]2CO)cc1,–,-1.14% [at 12 µM]
CCN(CC)/[N+]([O-])=N/OCOC(=O)Cc1c(C)n(C(=O)c2ccc(Cl)cc2)c2ccc(OC)cc12,–,-20.9%
COc1ccc(S(=O)(=O)N2CCN(CC(=O)N3CCOCC3)CC2)cc1OC,–,-0.432%
Cc1cccc(C(=O)NC(=S)N2CCN(c3ccc([N+](=O)[O-])cc3)CC2)c1,–,-12.7%
NC[C@@H]1O[C@H](O[C@@H]2[C@H](O[C@@H]3O[C@H](CO)[C@@H](COC[C@H]4O[C@@H](CN)[C@@H](O)[C@@H](O)[C@@H]4N)[C@@H]3O)[C@@H](O)[C@@H](N)C[C@H]2N)[C@@H](N)[C@H](O)[C@@H]1O,–,-0.462% [at 12 µM]
COCCn1c(=O)c(-c2ccc(OC)cc2)nc2cnc(Oc3cccc(Cl)c3)nc21,–,-1.11% [at 60.1 µM]
CC1=C(/C=C/C(C)=C/C=C/C(C)=C/C=C/C=C(C)/C=C/C=C(C)/C=C/C(=O)[C@]2(C)C[C@@H](O)CC2(C)C)C(C)(C)C[C@H](O)C1,–,-16.6% [at 60.1 µM]
COCCn1c(=O)c(CCc2ccccc2)nc2cncnc21,–,0.194% [at 60.1 µM]
Cc1cc(C)c2nc(-c3cccnc3)cc(C(=O)Nc3ccc(S(=O)(=O)Nc4onc(C)c4C)cc3)c2c1,–,-13.6%
Cc1ccc(Cc2cnc(N)s2)o1,15.8 µM (active),–
NC(=O)[C@H]1CC2(CC(c3cccc(NC(=O)[C@H]4CCC(=O)N4)c3)=NO2)CN1C(=O)c1ccccc1C(=O)c1ccccc1 (stereo partly specified),–,0.723%
COCCn1c(=O)c(-c2cc(F)cc(F)c2)nc2cnc(N3CCNCC3)nc21,–,1.68% [at 60.1 µM]
Brc1cccc[n+]1Cc1cccc(C[n+]2ccccc2Br)c1,–,-18.2%
CCc1c2c(nc3ccc(O)cc13)-c1cc3c(c(=O)n1C2)COC(=O)[C@]3(O)CC,–,8.42% [at 60.1 µM]
CN1CCN(C(=O)c2cnn(-c3ccccc3)c2NC(=O)c2ccc([N+](=O)[O-])cc2)CC1,–,-13.2%
COc1ccc(NC(=O)COCc2cc(-c3ccco3)on2)cc1,–,-8.34% [at 60.1 µM]
O=c1/c(=C/c2ccc(CNS(=O)(=O)c3ccccc3)o2)sc2n1CCN=2,–,3.56% [at 60.1 µM]
O=C(Nc1ccc(Cl)cc1)c1cnn2c1NC(=C1CC1)C=C2C(F)F,–,-0.0234%
CC(C)(O)c1ccccc1CC[C@H](SCC1(CC(=O)O)CC1)c1cccc(/C=C/c2ccc3ccc(Cl)cc3n2)c1,–,-3.16% [at 19.4 µM]

Compound,Potency,"activity, negative = inhibition"
O=C(O)c1c(Br)c(Br)c(Br)c(Br)c1C1c2ccc(O)cc2Oc2cc(O)ccc21,1.12 µM (active),–
CCN1CCN(C(=O)C2CCN(S(=O)(=O)c3cc(Cl)ccc3Cl)CC2)CC1,–,-1.71%
S=c1[nH]c(=S)c2n[nH]nc2[nH]1,–,-1.5%
C(=Nc1ccc(/C=C/c2ccnc3ccccc23)cc1)Nc1ccc(/C=C/c2ccnc3ccccc23)cc1,–,-6.28%
CC(=O)OC1C([N+]2(C)CCCCC2)C[C@H]2C3CC[C@H]4C[C@H](OC(C)=O)C([N+]5(C)CCCCC5)CC4(C)C3CCC12C (stereo partly specified),–,-5.47% [at 19.4 µM]
COCOc1cc(O)c(C(=O)/C=C/c2ccc(OCOC)c(OCOC)c2)c(OCOC)c1,–,8.25%
Cc1cc(C(=O)OCC(=O)NCc2ccco2)c(C)n1-c1ccccc1,79.4 µM (active),–
Cc1ccc(S(=O)(=O)N2CCCC2C(=O)OCc2nc3sc(C)c(C)c3c(=O)[nH]2)cc1 (stereo unspecified),–,-2.3%
c1ccc(CSc2nnc(-c3ccco3)c(-c3ccco3)n2)cc1,20 µM (active),–
CC(C)C1N=C2c3ccccc3N=C(SCC(=O)c3ccc(O)c(O)c3)N2C1=O (stereo unspecified),20 µM (active),–
Cc1ccccc1NC(=O)CN1C(=O)C(C)(C)c2ccccc21,–,-11.7% [at 60.1 µM]
Cc1ccc(/C=C/C(=O)OCC(=O)NCc2ccc(Cl)cc2)o1,–,-13.3%
Cc1cc(N(C)C)nc(Cl)n1,–,-8.53% [at 12 µM]
O=P(O)(O)OC[C@H](O)CO,–,-2.79% [at 60.1 µM]
CC(=O)OCC(=O)[C@@]1(O)CCC2C3CCC4=CC(=O)CC[C@@]4(C)[C@]3(F)C(O)C[C@]21C (stereo partly specified),–,-6.54% [at 60.1 µM]
Oc1ccc(-c2c(-c3ccccc3)nn3c(C(F)(F)F)cc(C(F)(F)F)nc23)cc1,–,-10.8% [at 12 µM]
O=c1cc(-c2ccc(O)c(O)c2)oc2cccc(O)c12,6.31 µM (active),–
Cc1ccc(C(=O)N/C(=C\c2ccco2)C(=O)NC2CCS(=O)(=O)C2)cc1 (stereo unspecified),–,-2.02%
Cc1csc[n+]1CCC1CCCCC1,–,-13.7%
CCOc1ccc(CNC(=O)c2cc(-c3ccc(Cl)s3)nc3ccccc23)cc1,–,1.73%
CN1[C@H]2CC(OC(=O)[C@@H](CO)c3ccccc3)C[C@H]1[C@H]1O[C@H]12 (stereo partly specified),–,-3.18% [at 12 µM]
Cc1cccc(C)c1NC(=O)NC1=CCCN1C,–,0.19% [at 19.4 µM]

Compound,Potency,"activity, negative = inhibition"
O=C(c1cnccn1)N1CCC2(CCN(Cc3cc(C(F)(F)F)cc(C(F)(F)F)c3)CC2)CC1,–,-13.8% [at 60.1 µM]
SCc1nc2ccc(Cl)cc2[nH]1,–,4.08%
CC(C)[C@@H]1NC(=O)[C@H](Cc2ccccc2)NC(=O)[C@@H](CC(=O)O)NC(=O)CNC(=O)[C@H](CCCNC(=N)N)NC1=O,–,4% [at 19.4 µM]
CC(C)c1ccc(Nc2nnc(SCC(=O)c3nnc(-c4ccccc4)o3)s2)cc1,79.4 µM (active),–
O=C(O)c1cccc(N=NN2CCCCCC2)c1,–,-8.29%
Cc1cccc(NC(=O)COC(=O)c2ccccc2OCc2cccc(Br)c2)c1,–,-5.63%
Cc1cc2oc(=O)cc(-c3ccccc3)c2c(C)c1/C=C/c1ccc(F)cc1,inactive,–
COc1ccc2c3c1OC1CC(O)C=C[C@@]31CCN(C)C2 (stereo partly specified),–,-10.1% [at 60.1 µM]
O=C1CSC(=S)N1/N=C/c1ccc(O)c([N+](=O)[O-])c1,28.2 µM (active),–
O=C(CSC(=S)N1CCCCC1)c1c(F)cccc1F,–,7.44%
Cc1ccc(C)c(Nc2nnc(-c3ccc(C)c(S(=O)(=O)N4CCCCC4)c3)c3ccccc23)c1,79.4 µM (active),–
O=C(c1cc(C(F)(F)F)cc(C(F)(F)F)c1)N1CCC2(CCCN(Cc3ccncc3)C2)CC1,–,-8.33% [at 60.1 µM]
CN(C)c1ccc(/C=C2\C=Cc3ccccc32)cc1Br,–,-15.2%
O=C(c1ccco1)N1CCC2(CC1)CCN(c1ncccn1)CC2,–,4.69% [at 60.1 µM]
Cc1cccc(-c2nnc(SC(C)C(=O)Nc3ccccc3)n2C)c1 (stereo unspecified),–,-10.1%
O=C1CCC[C@@H]2C[C@@]3(C[C@@H]4CCN1[C@H]24)Nc1ccccc1NC3=NCc1ccccc1,–,0%
CCOc1ccc(C(=O)N2CCN(CCc3ccccn3)CC2)cc1,–,-3.45%
O=c1c(-c2ccc(F)cc2)nc2cnc(N3CCNCC3)nc2n1Cc1cccs1,–,0.0971% [at 60.1 µM]
FC(F)(F)c1ccccc1-c1cc(NCc2ccccc2)ncn1,–,-1.26% [at 60.1 µM]
CC(=O)Nc1ccc(NC(=O)C2CCCN2S(=O)(=O)c2cccc(C(F)(F)F)c2)cc1 (stereo unspecified),–,3.23%
CCOC(=O)C1CCN(C(c2ccc(F)cc2)c2sc3nc(-c4ccco4)nn3c2O)CC1 (stereo unspecified),–,-1.88% [at 60.1 µM]
COC1=C/C(=C/c2c(N)n3nc(CC(=O)N4CCOCC4)sc3nc2=O)C=CC1=O,79.4 µM (active),–

Compound,Potency,"activity, negative = inhibition"
Nc1nc2c(ncn2[C@@H]2O[C@H](COP(=O)(O)OP(=O)(O)OP(=O)(O)O)[C@@H](O)C2O)c(=O)[nH]1 (stereo partly specified),–,-4.75% [at 19.4 µM]
CCOc1ccc(NC(=O)c2ccc(NC(=O)COC(=O)c3ccc(NC(=O)CC#N)cc3)cc2)cc1,22.4 µM (active),–
CC1(C)C=Cc2c(ccc(C(=O)/C=C/c3ccccc3)c2O)O1,–,-9.34%
C[C@]12CC[C@@H]3C(=CCc4cc(O)ccc43)[C@@H]1CCC2=O,–,-6.88% [at 12 µM]
OC(CBr)C[n+]1cccc2cc(Br)ccc21 (stereo unspecified),–,-4.74%
CC(=O)c1ccc(S(=O)(=O)N2CCN(C(=O)/C=C/c3ccc4ccccc4n3)CC2)cc1,79.4 µM (active),–
O=C(O)c1ccc(NN=CC2=C(N3CCOCC3)/C(=C/c3ccccc3)CC2)cc1,28.2 µM (active),–
O=C1NN(c2ccccc2)C(=O)/C1=C/c1ccc(-c2cccc(C(=O)O)c2)o1,44.7 µM (active),–
COc1cc(OC)c(OC)cc1/C=C1\C=Cc2ccccc21,–,-11.4%
NC(=O)c1sc(-c2ccsc2)cc1N,–,7.11% [at 19.4 µM]
CCC(CCC(C)C1CCC2C3CC=C4CC(O)CC[C@@]4(C)C3CC[C@@]12C)C(C)C (stereo partly specified),–,8.1% [at 19.4 µM]
O=C(Nc1cc(Cl)ccc1N1CCOCC1)c1ccc(N2CCCC2=O)cc1,–,0.0706%
C=C1C=C(C)n2ncc(C(=O)Nc3ccccc3O)c2N1,–,-24.3%
CC(=O)Oc1c2c(c3c(c1CC=C(C)C)O[C@@]14C(=CC5CC1C(C)(C)OC4(C/C=C(\C)C(=O)O)C5=O)C3=O)OC(C)(CCC=C(C)C)C=C2 (stereo partly specified),31.6 µM (active),–
CCn1ccnc1C[C@@H]1COc2ccccc2O1,–,-7.82% [at 19.4 µM]
O=C(CSC(=S)N1CCOCC1)c1cc(Br)cc(Br)c1O,79.4 µM (active),–
C=CCC1CCC(=O)N2CCCC12 (stereo unspecified),–,-5.47% [at 158 µM]
COc1ccc(CNc2ncncc2-c2ccccc2OC)c(OC)c1,–,-3.98% [at 60.1 µM]
COc1ccc(/C=C/C(=O)c2cc(Br)ccc(=O)c2O)cc1,25.1 µM (active),–
Cc1cc(C)c2nc(SCC(=O)N(C)C3CCS(=O)(=O)C3)cc(C)c2c1 (stereo unspecified),–,1.73% [at 60.1 µM]
